Data: PubChem BioAssay
Several values for one entry are separate records, joined by “and”; a condition that tells them apart may be missing. Equal entries are not always repeated. Activity calls are given as the source filed them.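 Rule for the calls, unless noted: active = thallium flux through the channel raised or lowered by more than 3 SD from vehicle-only wells, actives on both sides; inactive = the rest.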

Assays:
[1] = liver-stage malaria parasite growth inhibition, primary screen, cell-based, HepG2, luciferase luminescence, HepG2 viability (AID 624349; in the data active = parasite load remaining mostly below about 12%, no sharp cut-off; inactive = mostly above about 10%;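 note: 100% = mean of DMSO negative control wells on the same plate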); details: P. berghei liver stage in HepG2, luciferase luminescence, concentration not given here; parasite load remaining: stronger effect = lower value; viability: measured here: HepG2 viability without parasites
[2] = Cy5 fluorescence interference with SSB-bound oligo, artefact control for HCV NS3 helicase inhibitor project, biochemical, NIH Clinical Collection, E. coli SSB (AID 743268; call rule not given here)
[3] = tested on: Hepatitis C virus NS3 helicase; assay: HCV NS3 helicase inhibitors, primary screen, biochemical, fluorescence polarization, NIH Clinical Collection (AID 743270; call rule not given here); details: NS3 helicase binding to Cy5-dT15 DNA, stronger effect = higher value, concentration not given here
[4] = molecular target: Single-stranded DNA-binding protein (Escherichia coli (strain K12)) (UniProt P0AGE0); assay: E. coli SSB displacement from DNA, counter-screen for HCV NS3 helicase inhibitor project, biochemical, fluorescence polarization, NIH Clinical Collection (AID 743271; in the data active = inhibition above about 28%); details: stronger effect = higher value, concentration not given here
[5] = fluorescence interference in NS3h assay format, artefact control for HCV NS3 helicase inhibitor project, biochemical, NIH Clinical Collection (AID 743272; call rule not given here;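 note: HCV NS3 helicase with a Cy5 labelled single stranded DNA probe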); details: fluorescence interference counterscreen, stronger effect = lower value
[6] = modulation of C. elegans fzo-1 (AID 1259413; call rule not given here;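 note: fzo-1 mutant C. elegans worms in liquid wells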); details: C. elegans fzo-1 modulator screen, mean read-out; stronger effect = higher value
[7] = differential killing of epithelial or mesenchymal cells, primary screen, imaging, PC-3E GFP, TEM4-18 mCherry, co-culture (AID 1345086;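 active = compounds killing one labelled cell type while sparing the other, by normalised counts and ratio limits, not self-fluorescent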;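 for all read-outs here: cells exposed to compound for 72 h before imaging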;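 for red/green cell ratio (normalised): normalised mesenchymal count divided by normalised epithelial count so high means epithelial killing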); details: imaging cell counts, at 1 µM; for red/green cell ratio (normalised): actives lie on both sides, counts scaled to control wells, 1 = unselective
[8] = sensitizers of A549 cells to miR-34 induction, primary screen, imaging, A549 dox-inducible miR-34, nuclei and caspase counts (AID 1347080;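 active = compounds whose cell count with miR-34 switched on is under 0.7 times the count with it off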); details: A549 miR-34 inducible, Hoechst nuclei count, 48 h
[9] = survival rescue of mitochondrial mutant cells in low glucose, primary screen, MELAS cybrids, Rieske KO mouse fibroblasts, CellTiter-Glo (AID 1508586;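 active = mean z-score across replicates of 1.96 or higher in either the MELAS or the Rieske mutant cell line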;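 note: z relative to plate mean and SD of compound and empty wells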)
F380Y = assay: modulators of BK channel variants, profiling panel, selectivity assay, cell-based, U2OS BacMam, thallium flux, beta subunits (AID 1259406); details: at 30 µM;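 note: initial slope of Thallos dye fluorescence rise after thallium is added; log ratio against the mean of 0.3% DMSO vehicle wells on the same plate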
F380Y/beta1 = assay: as above; details: at 30 µM
F380Y/beta2Delta = assay: as above; details: at 30 µM
F380Y/beta4 = assay: as above; details: at 30 µM
[10] = molecular target: Calcium-activated potassium channel subunit alpha-1 (Homo sapiens) + Leucine-rich repeat-containing protein 26 (Homo sapiens) (UniProt Q12791+Q2I0M4); assay: as above; details: F380Y/Slo1WT/gamma1, at 30 µM
R275C = assay: as above; details: at 30 µM
R275C/beta1 = assay: as above; details: at 30 µM
R275C/beta2Delta = assay: as above; details: at 30 µM
R275C/beta4 = assay: as above; details: at 30 µM
R275C/Slo1WT/beta2 = assay: as above; details: at 30 µM
[11] = ovarian cancer cell viability with rucaparib, profiling panel, oncology-focused library, rucaparib conditional (AID 1508598;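 active = normalized viability below 100% at a tested concentration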); details: patient-derived ovarian cancer cells, CellTiter-Glo viability, 144 h, stronger effect = lower value
[12] = measured here: epithelial PC-3E GFP cell survival
[13] = measured here: mesenchymal TEM4-18 mCherry cell survival
[14] = stronger effect = lower value, cell number ratio, induced over uninduced
[15] = measured here: relative caspase fold change +Dox/-Dox
[16] = measured here: total cells with miR-34 induction, stronger effect = lower value
[17] = measured here: total cells without miR-34 induction
[18] = MELAS cybrid survival, CellTiter-Glo 48 h, stronger effect = higher value
[19] = Rieske KO mouse fibroblast survival, CellTiter-Glo 72 h

Chain of Calcium-activated potassium channel subunit alpha-1 (Homo sapiens) + Leucine-rich repeat-containing protein 26 (Homo sapiens) (Q2I0M4 whole entry, looked up, one chain of several): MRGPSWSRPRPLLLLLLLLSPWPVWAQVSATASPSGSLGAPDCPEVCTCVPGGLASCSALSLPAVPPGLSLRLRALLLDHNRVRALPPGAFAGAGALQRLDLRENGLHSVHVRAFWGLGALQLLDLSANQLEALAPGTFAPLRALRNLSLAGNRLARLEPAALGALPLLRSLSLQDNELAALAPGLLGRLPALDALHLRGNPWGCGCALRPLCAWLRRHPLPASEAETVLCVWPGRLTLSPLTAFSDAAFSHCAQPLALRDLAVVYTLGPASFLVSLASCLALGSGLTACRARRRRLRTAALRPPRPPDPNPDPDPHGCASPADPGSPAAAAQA

CSc1nc2cc(Oc3cccc(Cl)c3Cl)c(Cl)cc2[nH]1
1.31 and 0.403: fold change [8, 15]
inactive: parasite load remaining [1] 14.4% | fluorescence ratio [2] 0.98 | inhibition [3] 5.94% | inhibition [4] 3.75% | fluorescence ratio [5] 0.96 | mean signal [6] 206 | red/green cell ratio (normalised) [7] 0.82 | fold change [8, 14] 0.963 and 0.988 | z-score [9, 18] -0.167 and -0.17 | log fold change Tl+ flux (F380Y) -0.0619 | log fold change Tl+ flux (F380Y/beta1) 0.0498 | log fold change Tl+ flux (F380Y/beta2Delta) -0.03 | log fold change Tl+ flux (F380Y/beta4) 0.0138 | log fold change Tl+ flux [10] -0.000443 | log fold change Tl+ flux (R275C) 0.0179 | log fold change Tl+ flux (R275C/beta4) 0.0585 | log fold change Tl+ flux (R275C/Slo1WT/beta2) 0.0178
active: log fold change Tl+ flux (R275C/beta1) 0.416 | log fold change Tl+ flux (R275C/beta2Delta) 0.248
-0.137 and -0.629: z-score [9, 19]
1.26: normalised cell number [7, 12]
5860 and 7990: cell count [8, 16]
1.03: normalised cell number [7, 13]
78.3%: viability [1]
6080 and 8080: cell count [8, 17]

CN(C)CCCC1(c2ccc(F)cc2)OCc2cc(C#N)ccc21 (centres undefined)
-0.153 and 0.348 and -0.881: z-score [9, 19]
1.31: normalised cell number [7, 13]
inactive: fluorescence ratio [2] 1.03 and 1.01 | inhibition [3] -5.94% and -0.45% | inhibition [4] -1.64% and 0.29% | fluorescence ratio [5] 0.99 and 1.03 | mean signal [6] 220 | red/green cell ratio (normalised) [7] 1.17 | z-score [9, 18] -0.338 and 0.623 and -0.34 | log fold change Tl+ flux (F380Y) 0.0263 and 0.0749 | log fold change Tl+ flux (F380Y/beta1) 0.0236 and -0.0159 | log fold change Tl+ flux (F380Y/beta2Delta) 0.0311 and 0.0638 | log fold change Tl+ flux (F380Y/beta4) 0.0583 and -0.00121 | log fold change Tl+ flux [10] 0.0169 and -0.0497 | log fold change Tl+ flux (R275C) -0.0255 and -0.00148 | log fold change Tl+ flux (R275C/beta1) 0.0362 and 0.0712 | log fold change Tl+ flux (R275C/beta2Delta) 0.0568 and 0.0646 | log fold change Tl+ flux (R275C/beta4) 0.0241 and 0.0131 | log fold change Tl+ flux (R275C/Slo1WT/beta2) 0.0494 and 0.00231
1.12: normalised cell number [7, 12]

NCC(O)c1ccc(O)c(O)c1 (centres undefined)
1.16: normalised cell number [7, 12]
10900 and 7940: cell count [8, 16]
inactive: parasite load remaining [1] 46.6% | fluorescence ratio [2] 1.02 | inhibition [3] -2.27% | inhibition [4] 0.29% | fluorescence ratio [5] 0.99 | mean signal [6] 234 | red/green cell ratio (normalised) [7] 1.25 | fold change [8, 14] 1.01 and 0.975 | log fold change Tl+ flux (F380Y) -0.00325 | log fold change Tl+ flux (F380Y/beta1) 0.00151 | log fold change Tl+ flux (F380Y/beta2Delta) -0.00353 | log fold change Tl+ flux (F380Y/beta4) 0.0254 | log fold change Tl+ flux [10] 0.0514 | log fold change Tl+ flux (R275C) 0.0185 | log fold change Tl+ flux (R275C/beta1) 0.035 | log fold change Tl+ flux (R275C/beta2Delta) -0.0293 | log fold change Tl+ flux (R275C/beta4) 0.0502 | log fold change Tl+ flux (R275C/Slo1WT/beta2) 0.093
10800 and 8140: cell count [8, 17]
1.45: normalised cell number [7, 13]
1.64 and 1.95: fold change [8, 15]
90.4%: viability [1]

CC(C)NCC(O)c1ccc(NS(C)(=O)=O)cc1 (centres undefined)
0.97: normalised cell number [7, 13]
inactive: fluorescence ratio [2] 1.06 | inhibition [3] 1.19% | inhibition [4] -3.95% | fluorescence ratio [5] 0.98 | mean signal [6] 233 | red/green cell ratio (normalised) [7] 0.8 | z-score [9, 18] -0.308 and -0.43 and 0.386 | log fold change Tl+ flux (F380Y) 0.0283 | log fold change Tl+ flux (F380Y/beta1) -0.0363 | log fold change Tl+ flux (F380Y/beta2Delta) 0.0277 | log fold change Tl+ flux (F380Y/beta4) 0.0134 | log fold change Tl+ flux [10] -0.004 | log fold change Tl+ flux (R275C) -0.065 | log fold change Tl+ flux (R275C/beta1) -0.000905 | log fold change Tl+ flux (R275C/beta2Delta) -0.0581 | log fold change Tl+ flux (R275C/beta4) 0.0206 | log fold change Tl+ flux (R275C/Slo1WT/beta2) 0.0082
0.759 and -0.504 and 0.277: z-score [9, 19]
1.21: normalised cell number [7, 12]

O=C1CN2Cc3c(ccc(Cl)c3Cl)N=C2N1
99.2% and 69.6% and 96.5%: viability [1]
0.79: normalised cell number [7, 13]
-0.321 and 0.64 and -0.821: z-score [9, 19]
inactive: parasite load remaining [1] 45.6% and 99.2% and 57.7% | fluorescence ratio [2] 1.06 | inhibition [3] -12.3% | inhibition [4] -7.03% | fluorescence ratio [5] 1.02 | mean signal [6] 210 | red/green cell ratio (normalised) [7] 0.92 | z-score [9, 18] -0.241 and 0.475 and -0.0504 | viability ([11]; at 0.000305 µM, OCI-C5x cells, with rucaparib 10 µM, 100% = cells with rucaparib alone) 111% | viability ([11]; at 0.000305 µM, OCI-C5x cells, without rucaparib) 124% | viability ([11]; at 0.00122 µM, OCI-C5x cells, with rucaparib 10 µM, 100% = cells with rucaparib alone) 113% | viability ([11]; at 0.00122 µM, OCI-C5x cells, without rucaparib) 126% | viability ([11]; at 0.00122 µM, OCI-P5x cells, with rucaparib 20 µM, 100% = cells with rucaparib alone) 100% | viability ([11]; at 0.00122 µM, OCI-P5x cells, without rucaparib) 107% | viability ([11]; at 0.00488 µM, OCI-C5x cells, with rucaparib 10 µM, 100% = cells with rucaparib alone) 115% | viability ([11]; at 0.00488 µM, OCI-C5x cells, without rucaparib) 121% | viability ([11]; at 0.00488 µM, OCI-P5x cells, with rucaparib 20 µM, 100% = cells with rucaparib alone) 106% | viability ([11]; at 0.00488 µM, OCI-P5x cells, without rucaparib) 105% | viability ([11]; at 0.0195 µM, OCI-C5x cells, with rucaparib 10 µM, 100% = cells with rucaparib alone) 111% | viability ([11]; at 0.0195 µM, OCI-C5x cells, without rucaparib) 115% | viability ([11]; at 0.0195 µM, OCI-P5x cells, without rucaparib) 103% | viability ([11]; at 0.0781 µM, OCI-C5x cells, with rucaparib 10 µM, 100% = cells with rucaparib alone) 109% | viability ([11]; at 0.0781 µM, OCI-C5x cells, without rucaparib) 107% | viability ([11]; at 0.0781 µM, OCI-P5x cells, without rucaparib) 101% | viability ([11]; at 0.313 µM, OCI-C5x cells, with rucaparib 10 µM, 100% = cells with rucaparib alone) 125% | viability ([11]; at 0.313 µM, OCI-C5x cells, without rucaparib) 118% | viability ([11]; at 1.25 µM, OCI-C5x cells, with rucaparib 10 µM, 100% = cells with rucaparib alone) 123% | viability ([11]; at 1.25 µM, OCI-C5x cells, without rucaparib) 107% | viability ([11]; at 5 µM, OCI-C5x cells, with rucaparib 10 µM, 100% = cells with rucaparib alone) 122% | viability ([11]; at 5 µM, OCI-C5x cells, without rucaparib) 116% | log fold change Tl+ flux (F380Y) -0.00116 | log fold change Tl+ flux (F380Y/beta1) 0.0415 | log fold change Tl+ flux (F380Y/beta2Delta) 0.0342 | log fold change Tl+ flux (F380Y/beta4) 0.00749 | log fold change Tl+ flux [10] -0.00535 | log fold change Tl+ flux (R275C) -0.0701 | log fold change Tl+ flux (R275C/beta1) -0.00554 | log fold change Tl+ flux (R275C/beta2Delta) -0.00347 | log fold change Tl+ flux (R275C/beta4) -0.00682 | log fold change Tl+ flux (R275C/Slo1WT/beta2) -0.00842
0.86: normalised cell number [7, 12]
active: viability ([11]; at 0.000305 µM, OCI-P5x cells, with rucaparib 20 µM, 100% = cells with rucaparib alone) 98.8% | viability ([11]; at 0.000305 µM, OCI-P5x cells, without rucaparib) 72% | viability ([11]; at 0.0195 µM, OCI-P5x cells, with rucaparib 20 µM, 100% = cells with rucaparib alone) 99.6% | viability ([11]; at 0.0781 µM, OCI-P5x cells, with rucaparib 20 µM, 100% = cells with rucaparib alone) 94% | viability ([11]; at 0.313 µM, OCI-P5x cells, with rucaparib 20 µM, 100% = cells with rucaparib alone) 90.5% | viability ([11]; at 0.313 µM, OCI-P5x cells, without rucaparib) 92.4% | viability ([11]; at 1.25 µM, OCI-P5x cells, with rucaparib 20 µM, 100% = cells with rucaparib alone) 88.3% | viability ([11]; at 1.25 µM, OCI-P5x cells, without rucaparib) 92.2% | viability ([11]; at 5 µM, OCI-P5x cells, with rucaparib 20 µM, 100% = cells with rucaparib alone) 83.7% | viability ([11]; at 5 µM, OCI-P5x cells, without rucaparib) 85.5%
